Data taken from the supplement of paper PMC10849652.
The full data set covers some 8,800 targets. This sample favours those with a hit. About 0.5% of all pairs of compound and target were hits. Values without a mark were called inactive.

Key:
Assay in all cases: log2 fold change, soluble protein after heating vs DMSO (PISA); higher = thermal stabilisation; K562 lysate, 10 uM; active = over 0.2 and 3.5 SD of the protein, either way, in both replicates (recomputed)
[1] = compound: CS(=O)(=O)CCNCc1ccc(-c2ccc3ncnc(Nc4ccc(OCc5cccc(F)c5)c(Cl)c4)c3c2)o1 [lapatinib]
How it was run: (§1)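 Pellets of K562 cells were dounce-homogenised in PBS pH 7.4 with 1 mM MgCl2, and the crude extract was held at 1 mg/mL protein for a 30 min treatment with 10 μM compound. Aliquots were heated for 3 min over 48°C-58°C and pooled before NP-40 was added to 0.5% at 4°C. The supernatant from 21,000xg for 90 min was quantified by TMTpro 16plex LC-MS/MS with channel sums equalised. Values are reported from duplicates as log-two fold change in thermal stability relative to solvent controls.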

[2] = compound: CS(=O)(=O)N1CCN(Cc2cc3nc(-c4cccc5[nH]ncc45)nc(N4CCOCC4)c3s2)CC1 [pictilisib]
How it was run: as §1

[3] = compound: C[C@@H](Oc1cc(-c2cnn(C3CCNCC3)c2)cnc1N)c1c(Cl)ccc(F)c1Cl [crizotinib]
How it was run: as §1

[4] = compound: C[C@H](C1=CC=C(C=C1)C(=O)NC2=C3C=CNC3=NC=C2)N
How it was run: as §1

[5] = compound: C[C@H](Nc1ncnc2nc[nH]c12)c1cc2cccc(Cl)c2c(=O)n1-c1ccccc1 [duvelisib]
How it was run: as §1

[6] = compound: Cc1cc(Nc2cc(CN3CCOCC3)c3nc(C)c(Cc4ccc(Cl)cc4F)n3n2)n[nH]1 [gandotinib]
How it was run: as §1

[7] = compound: Cc1cc(Nc2cc(N3CCN(C)CC3)nc(Sc3ccc(NC(=O)C4CC4)cc3)n2)n[nH]1 [tozasertib]
How it was run: as §1

[8] = compound: Cc1ccc(-n2nc(C(C)(C)C)cc2NC(=O)Nc2ccc(OCCN3CCOCC3)c3ccccc23)cc1 [doramapimod]
How it was run: as §1

[9] = compound: Cc1ccc(NC(=O)c2ccc(CN3CC[C@H](N(C)C)C3)c(C(F)(F)F)c2)cc1Nc1nccc(-c2cncnc2)n1 [bafetinib]
How it was run: as §1

[10] = compound: Cc1cccc(CC(=O)N2CCc3c2ccc(-c2cn(C)c4ncnc(N)c24)c3F)n1
How it was run: as §1

[11] = compound: Cc1cn(-c2cc(NC(=O)c3ccc(C)c(Nc4nccc(-c5cccnc5)n4)c3)cc(C(F)(F)F)c2)cn1 [nilotinib]
How it was run: as §1

[12] = compound: Cc1nc(Nc2n[nH]c3c2CN(C(=O)N[C@H](CN(C)C)c2ccccc2)C3(C)C)c2sccc2n1
How it was run: as §1

[13] = compound: Cc1nc(Nc2ncc(C(=O)Nc3c(C)cccc3Cl)s2)cc(N2CCN(CCO)CC2)n1 [dasatinib]
How it was run: as §1

[14] = compound: Cc1ncc(-c2ccnc(Nc3ccc(S(C)(=O)=O)cc3)n2)n1C(C)C
How it was run: as §1

[15] = compound: Cn1cc(-c2ccc3c(c2)CCN3C(=O)Cc2cccc(C(F)(F)F)c2)c2c(N)ncnc21
How it was run: as §1

[16] = compound: Cn1cc(CNCC2CCN(c3ncc(C(=O)NO)cn3)CC2)c2ccccc21 [quisinostat]
How it was run: as §1

[17] = compound: Cn1cncc1[C@@](N)(c1ccc(Cl)cc1)c1ccc2c(c1)c(-c1cccc(Cl)c1)cc(=O)n2C [tipifarnib]
How it was run: as §1

[18] = compound: NC(=O)Nc1cc(-c2cccc(F)c2)sc1C(=O)N[C@H]1CCCNC1
How it was run: as §1

[19] = compound: NC(=O)c1cnc(N[C@@H]2CCCC[C@@H]2N)nc1Nc1cccc(-n2nccn2)c1
How it was run: as §1

[20] = compound: NC1(c2ccc(-c3nc4ccn5c(=O)[nH]nc5c4cc3-c3ccccc3)cc2)CCC1
How it was run: as §1

Chain of UniProt Q5SRI9 (Q5SRI9 whole entry, looked up): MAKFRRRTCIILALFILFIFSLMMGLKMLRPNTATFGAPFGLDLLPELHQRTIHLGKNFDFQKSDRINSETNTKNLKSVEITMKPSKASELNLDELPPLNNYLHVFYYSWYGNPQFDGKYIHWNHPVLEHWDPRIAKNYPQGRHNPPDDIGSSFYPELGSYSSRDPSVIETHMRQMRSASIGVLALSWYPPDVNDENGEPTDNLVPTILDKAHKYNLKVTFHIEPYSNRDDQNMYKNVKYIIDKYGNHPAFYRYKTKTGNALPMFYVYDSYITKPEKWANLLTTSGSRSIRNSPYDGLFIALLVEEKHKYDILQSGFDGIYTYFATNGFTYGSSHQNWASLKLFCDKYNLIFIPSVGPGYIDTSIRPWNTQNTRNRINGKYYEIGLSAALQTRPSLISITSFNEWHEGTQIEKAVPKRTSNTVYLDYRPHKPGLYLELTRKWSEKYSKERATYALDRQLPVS
Chain of UniProt Q8WV92 (Q8WV92 whole entry, looked up): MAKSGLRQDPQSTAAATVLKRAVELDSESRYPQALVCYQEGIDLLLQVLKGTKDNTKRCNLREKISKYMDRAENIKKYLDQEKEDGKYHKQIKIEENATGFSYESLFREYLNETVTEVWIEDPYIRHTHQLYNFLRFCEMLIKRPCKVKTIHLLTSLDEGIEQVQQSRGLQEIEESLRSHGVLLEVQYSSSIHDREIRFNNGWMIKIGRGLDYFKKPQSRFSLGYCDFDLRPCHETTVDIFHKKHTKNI
Chain of UniProt O00139 (O00139 whole entry, looked up): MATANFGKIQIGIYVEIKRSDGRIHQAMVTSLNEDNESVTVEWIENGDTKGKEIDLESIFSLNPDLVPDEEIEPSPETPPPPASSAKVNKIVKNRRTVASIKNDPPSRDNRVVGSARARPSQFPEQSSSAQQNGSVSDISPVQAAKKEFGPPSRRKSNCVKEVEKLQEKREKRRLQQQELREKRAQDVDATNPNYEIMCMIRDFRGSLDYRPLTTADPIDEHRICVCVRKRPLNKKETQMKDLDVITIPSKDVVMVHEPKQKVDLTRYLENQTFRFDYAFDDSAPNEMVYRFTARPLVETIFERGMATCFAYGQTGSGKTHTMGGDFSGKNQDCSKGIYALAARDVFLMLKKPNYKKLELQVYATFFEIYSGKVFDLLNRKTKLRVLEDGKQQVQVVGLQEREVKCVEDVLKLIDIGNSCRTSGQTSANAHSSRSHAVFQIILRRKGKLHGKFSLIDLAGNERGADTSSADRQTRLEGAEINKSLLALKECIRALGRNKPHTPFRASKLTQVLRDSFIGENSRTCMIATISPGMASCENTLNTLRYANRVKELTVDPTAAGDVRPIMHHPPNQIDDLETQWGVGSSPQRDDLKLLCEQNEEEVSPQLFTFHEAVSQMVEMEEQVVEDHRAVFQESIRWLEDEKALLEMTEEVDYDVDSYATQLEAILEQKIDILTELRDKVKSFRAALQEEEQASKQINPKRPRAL
Chain of UniProt O00522 (O00522 whole entry, looked up): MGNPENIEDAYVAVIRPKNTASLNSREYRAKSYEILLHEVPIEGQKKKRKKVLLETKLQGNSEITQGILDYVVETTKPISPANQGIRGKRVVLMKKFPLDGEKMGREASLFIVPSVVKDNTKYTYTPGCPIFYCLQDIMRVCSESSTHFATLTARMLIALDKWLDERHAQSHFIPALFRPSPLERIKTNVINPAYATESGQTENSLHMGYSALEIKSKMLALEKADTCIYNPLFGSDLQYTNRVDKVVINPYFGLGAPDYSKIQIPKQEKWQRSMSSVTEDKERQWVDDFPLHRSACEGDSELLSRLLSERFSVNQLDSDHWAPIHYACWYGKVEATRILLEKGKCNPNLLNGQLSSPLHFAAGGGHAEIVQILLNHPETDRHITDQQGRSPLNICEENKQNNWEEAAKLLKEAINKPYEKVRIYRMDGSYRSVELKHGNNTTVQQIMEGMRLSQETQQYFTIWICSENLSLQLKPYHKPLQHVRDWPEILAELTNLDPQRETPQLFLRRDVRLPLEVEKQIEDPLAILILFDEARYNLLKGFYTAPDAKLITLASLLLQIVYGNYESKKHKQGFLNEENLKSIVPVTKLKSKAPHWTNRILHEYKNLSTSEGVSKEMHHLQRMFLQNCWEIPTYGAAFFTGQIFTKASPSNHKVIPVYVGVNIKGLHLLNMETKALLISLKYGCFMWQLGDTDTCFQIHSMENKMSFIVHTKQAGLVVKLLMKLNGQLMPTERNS
Chain of UniProt Q8N5J2 (Q8N5J2 whole entry, looked up): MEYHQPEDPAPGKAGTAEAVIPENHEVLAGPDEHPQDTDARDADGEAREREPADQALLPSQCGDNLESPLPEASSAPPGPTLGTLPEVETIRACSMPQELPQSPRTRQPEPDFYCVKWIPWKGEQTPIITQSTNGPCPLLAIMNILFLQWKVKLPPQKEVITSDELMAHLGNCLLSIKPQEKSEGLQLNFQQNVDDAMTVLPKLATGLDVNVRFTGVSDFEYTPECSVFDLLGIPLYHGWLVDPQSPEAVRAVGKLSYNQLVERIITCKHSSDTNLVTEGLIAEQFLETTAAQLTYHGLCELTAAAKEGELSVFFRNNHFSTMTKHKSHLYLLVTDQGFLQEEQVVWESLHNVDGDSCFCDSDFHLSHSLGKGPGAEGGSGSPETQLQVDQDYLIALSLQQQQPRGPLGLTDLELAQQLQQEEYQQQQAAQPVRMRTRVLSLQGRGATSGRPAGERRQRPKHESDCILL
Chain of UniProt Q9HAP2 (Q9HAP2 whole entry, looked up): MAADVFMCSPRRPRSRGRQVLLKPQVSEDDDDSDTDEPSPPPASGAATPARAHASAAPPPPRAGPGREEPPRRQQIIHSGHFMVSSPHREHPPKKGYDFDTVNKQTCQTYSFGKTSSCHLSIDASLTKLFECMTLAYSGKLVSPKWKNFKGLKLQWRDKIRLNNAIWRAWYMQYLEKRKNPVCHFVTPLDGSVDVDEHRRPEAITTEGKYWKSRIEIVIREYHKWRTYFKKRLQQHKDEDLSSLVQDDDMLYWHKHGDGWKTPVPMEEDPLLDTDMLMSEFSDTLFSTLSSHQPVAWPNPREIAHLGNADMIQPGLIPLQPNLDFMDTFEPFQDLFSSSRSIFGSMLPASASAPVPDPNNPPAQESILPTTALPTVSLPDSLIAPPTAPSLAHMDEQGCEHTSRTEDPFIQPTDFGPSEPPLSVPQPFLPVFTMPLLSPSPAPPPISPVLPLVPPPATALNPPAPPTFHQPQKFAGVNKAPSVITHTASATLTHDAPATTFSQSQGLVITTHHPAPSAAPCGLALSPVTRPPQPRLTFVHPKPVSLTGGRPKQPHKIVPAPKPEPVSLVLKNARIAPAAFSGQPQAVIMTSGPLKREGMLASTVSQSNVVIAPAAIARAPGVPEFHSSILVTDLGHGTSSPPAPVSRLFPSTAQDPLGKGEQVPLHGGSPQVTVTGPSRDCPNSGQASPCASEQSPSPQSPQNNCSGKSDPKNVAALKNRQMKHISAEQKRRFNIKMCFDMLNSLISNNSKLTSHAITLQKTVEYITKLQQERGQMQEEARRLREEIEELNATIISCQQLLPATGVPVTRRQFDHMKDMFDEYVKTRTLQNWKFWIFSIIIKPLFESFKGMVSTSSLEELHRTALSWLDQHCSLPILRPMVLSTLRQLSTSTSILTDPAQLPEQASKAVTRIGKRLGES
Chain of UniProt Q9BTE3 (Q9BTE3 whole entry, looked up): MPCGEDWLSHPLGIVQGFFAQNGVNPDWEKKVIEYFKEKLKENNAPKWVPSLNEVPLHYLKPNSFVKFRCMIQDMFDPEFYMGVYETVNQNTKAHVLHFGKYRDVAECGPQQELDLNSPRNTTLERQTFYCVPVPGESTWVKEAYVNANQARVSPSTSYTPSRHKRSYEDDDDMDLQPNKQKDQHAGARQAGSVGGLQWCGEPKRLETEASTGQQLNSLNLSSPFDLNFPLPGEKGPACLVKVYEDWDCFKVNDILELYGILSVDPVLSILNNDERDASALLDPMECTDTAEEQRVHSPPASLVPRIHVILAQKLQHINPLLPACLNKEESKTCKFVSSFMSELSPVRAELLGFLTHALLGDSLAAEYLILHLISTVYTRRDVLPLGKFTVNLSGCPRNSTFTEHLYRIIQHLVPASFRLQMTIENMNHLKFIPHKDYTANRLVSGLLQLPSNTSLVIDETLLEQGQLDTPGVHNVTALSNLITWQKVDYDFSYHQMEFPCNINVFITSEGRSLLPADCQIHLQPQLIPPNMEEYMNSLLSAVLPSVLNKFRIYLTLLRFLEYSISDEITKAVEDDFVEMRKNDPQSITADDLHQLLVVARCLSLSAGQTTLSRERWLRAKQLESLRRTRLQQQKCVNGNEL
Chain of UniProt Q53G59 (Q53G59 whole entry, looked up): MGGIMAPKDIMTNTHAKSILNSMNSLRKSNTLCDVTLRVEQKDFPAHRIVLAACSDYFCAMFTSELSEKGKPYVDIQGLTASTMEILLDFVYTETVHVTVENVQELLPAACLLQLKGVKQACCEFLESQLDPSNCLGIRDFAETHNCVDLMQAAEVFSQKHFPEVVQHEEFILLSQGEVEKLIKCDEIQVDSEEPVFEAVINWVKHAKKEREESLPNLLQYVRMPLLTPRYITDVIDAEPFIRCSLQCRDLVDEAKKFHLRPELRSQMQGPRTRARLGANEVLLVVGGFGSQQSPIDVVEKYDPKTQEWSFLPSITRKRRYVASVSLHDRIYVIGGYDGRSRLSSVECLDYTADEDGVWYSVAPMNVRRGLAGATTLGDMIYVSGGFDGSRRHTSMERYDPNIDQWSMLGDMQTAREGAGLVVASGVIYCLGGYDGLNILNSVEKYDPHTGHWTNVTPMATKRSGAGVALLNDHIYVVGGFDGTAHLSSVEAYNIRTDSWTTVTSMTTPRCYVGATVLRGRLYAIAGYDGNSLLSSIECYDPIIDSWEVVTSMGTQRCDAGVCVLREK
Chain of UniProt Q8WXB1 (Q8WXB1 whole entry, looked up): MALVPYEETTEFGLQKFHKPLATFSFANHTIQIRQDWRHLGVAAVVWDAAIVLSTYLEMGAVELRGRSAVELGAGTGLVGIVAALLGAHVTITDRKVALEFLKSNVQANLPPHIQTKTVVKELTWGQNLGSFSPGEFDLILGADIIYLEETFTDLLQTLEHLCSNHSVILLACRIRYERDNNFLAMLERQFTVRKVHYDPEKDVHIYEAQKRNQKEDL

Target | log2 fold change [1] | log2 fold change [2] | log2 fold change [3] | log2 fold change [4] | log2 fold change [5] | log2 fold change [6] | log2 fold change [7] | log2 fold change [8] | log2 fold change [9] | log2 fold change [10] | log2 fold change [11] | log2 fold change [12] | log2 fold change [13] | log2 fold change [14] | log2 fold change [15] | log2 fold change [16] | log2 fold change [17] | log2 fold change [18] | log2 fold change [19] | log2 fold change [20]
KIF11 (UniProt P52732) | 0 | 0.021 | 0.001 | -0.03 | 0.017 | -0.042 | 0.006 | 0.014 | -0.014 | 0.063 | -0.016 | 0.003 | -0.021 | -0.018 | 0.034 | -0.022 | -0.007 | 0.006 | 0 | 0
KLHL12 isoform 2 (UniProt Q53G59) | 0.023 | 0.048 | 0.016 | – | 0.084 | – | – | 0.003 | -0.131 | – | -0.037 | -0.044 | -0.056 | 0.064 | -0.07 | 0.04 | 0.015 | 0.097 | 0.043 | 0.035
KRIT1 (UniProt O00522) | -0.115 | -0.058 | -0.07 | – | -0.001 | – | -0.043 | 0.016 | -0.041 | – | -0.011 | -0.04 | 0.027 | 0.041 | -0.048 | -0.147 | -0.135 | 0.09 | 0.021 | -0.005
MANEA (UniProt Q5SRI9) | -0.01 | 0.008 | -0.023 | -0.464 (active) | 0.036 | 0.365 (active) | 0.035 | 0.034 | 0.007 | 0.278 | – | – | -0.003 | – | 0.046 | 0.046 | – | 0.05 | 0.01 | -0.044
MIF (UniProt P14174) | 0.04 | 0.06 | -0.022 | -0.258 (active) | 0.022 | 0.11 | -0.057 | 0.008 | 0.383 | 0.024 | 0.036 | -0.042 | 0.001 | -0.007 | -0.009 | 0.058 | 0.061 | 0.035 | 0 | 0.033
MAST2 (UniProt Q6P0Q8) | 0.012 | 0.161 | -0.004 | -0.171 | -0.065 | -0.07 | 0.148 | -0.034 | -0.289 | -0.092 | – | – | 0.049 | – | 0.044 | -0.024 | – | 0.047 | -0.005 | -0.036
MINDY1 isoform 3 (UniProt Q8N5J2) | -0.002 | 0 | -0.045 | – | 0.051 | – | -0.036 | 0.051 | -0.11 | – | -0.03 | 0.154 | -0.086 | 0.271 | 0.159 | -0.006 | 0.022 | -0.072 | 0.548 (active) | 0.038
MCMBP isoform 2 (UniProt Q9BTE3) | 0.154 | -0.179 | 0.14 | – | -0.03 | – | 0.013 | -0.092 | 0.235 | – | 0.152 | -0.039 | 0.099 | -0.144 | -0.099 | -0.076 | 0.066 | -0.041 | 0.082 | -0.118
MARK3 (UniProt P27448) | 0.007 | -0.061 | -0.206 | 0.043 | 0.011 | -0.089 | -0.143 | -0.081 | -0.088 | 0.049 | 0.013 | -0.004 | -0.186 | -0.05 | 0.014 | 0.172 | -0.072 | -0.08 | -0.029 | -0.06
MME (UniProt P08473) | 0.025 | -0.024 | 0.037 | 0.037 | 0.066 | -0.002 | – | 0.002 | 0.058 | 0.048 | -0.09 | 0.082 | -0.513 (active) | 0.021 | 0.104 | -0.02 | -0.031 | 0.085 | 0.061 | -0.014
KIF2A isoform 4 (UniProt O00139) | -0.004 | -0.006 | -0.004 | 0.026 | 0.022 | -0.066 | 0.01 | 0.055 | -0.006 | 0.037 | 0.021 | -0.015 | -0.022 | -0.02 | 0.042 | -0.005 | 0.015 | 0.021 | 0.017 | 0.006
MRPL35 (UniProt Q9NZE8) | 0.051 | 0.001 | 0.01 | -0.207 | -0.054 | 0 | – | -0.023 | -0.02 | 0.039 | 0.05 | -0.027 | 0.062 | 0.049 | -0.028 | 0.004 | -0.037 | -0.034 | -0.007 | 0.056
KIF4A (UniProt O95239) | 0.007 | -0.002 | -0.043 | 0.012 | -0.029 | -0.061 | 0.021 | 0 | -0.066 | -0.006 | -0.02 | 0.029 | -0.011 | 0.014 | 0.037 | -0.104 | 0.017 | 0.042 | -0.014 | 0.014
LDAH isoform 2 (UniProt Q9H6V9) | 0.014 | 0.006 | -0.062 | -0.016 | 0.008 | -0.036 | 0.06 | 0.021 | -0.01 | 0.143 | -0.062 | 0.023 | -0.071 | -0.003 | 0.017 | -0.022 | -0.077 | 0.037 | -0.009 | 0.307 (active)
MITD1 (UniProt Q8WV92) | 0.003 | -0.032 | 0.046 | 0.086 | 0.055 | 0.025 | -0.015 | -0.049 | -0.118 | -0.085 | -0.022 | 0.089 | 0.011 | -0.09 | 0.027 | 0.027 | 0.022 | 0.03 | 0.07 | -0.047
MLXIP (UniProt Q9HAP2) | -0.009 | -0.049 | -0.023 | -0.052 | -0.078 | -0.032 | 0.019 | 0.009 | -0.01 | 0.043 | 0.09 | 0.003 | -0.068 | 0.003 | 0.02 | -0.04 | 0 | 0.082 | -0.01 | -0.028
METTL21A (UniProt Q8WXB1) | 0.004 | 0.06 | -0.043 | -0.083 | 0.131 | 0.038 | – | -0.081 | -0.04 | 0.016 | 0.017 | 0.055 | 0.023 | 0.026 | -0.064 | -0.069 | -0.005 | -0.001 | -0.007 | 0.003
